Test results: PubChem BioAssay (NCATS)
Results filed as inconclusive are left out. Calls of active or inactive are those of the source. Unless noted, the call rests on the fitted dose curve; in most records, active means well fitted curve in the direction sought with a large enough effect; inconclusive means small, poorly fitted or top-dose-only effect, or another doubt; inactive means no such curve, though single readings can be large; an effect the other way counts as inactive or inconclusive.

Key:
[1] = AP1 Signaling Pathway (AID 357; active means well fitted curve in either direction with a large enough effect, not every such curve was filed as active;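 further: ME-180 reporter cells stimulated with EGF at its EC50 level; on the % scale 0 is the no-effect control and ±100 the full control effect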); conditions: ME-180 AP-1-bla reporter, EGF-induced, beta-lactamase ratio, 5 h; at 38 µM (top of the series)
Summary of the method: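 AP-1-bla ME-180 cells, Opti-MEM + 0.5% dialyzed FBS, plated overnight 37 °C. Cpd titration + EC50 EGF, 5 h 37 °C. CCF4 2.5 h RT; ex 405, em 460/530 ratio → %activity, AC50.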

[2] = target: Cytochrome P450 1A2 (Homo sapiens) (UniProt P05177); test: p450-cyp1a2 (AID 410; calls by dose curve;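 further: -100% = full effect of reference inhibitor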)
Summary of the method: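 Inhibition was calculated relative to 57 uM furafylline (full inhibition). The reaction used human CYP1A2 at 20nM with Luciferin-ME at its Km, 100uM, driven by an NADPH-regenerating system for 60 min at room temperature.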

[3] = Stat Signaling Pathway (AID 446; active means well fitted curve in either direction with a large enough effect, not every such curve was filed as active;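 further: ME-180 cervical cancer cells given 40 pM IL-6 alongside compound; SIE-controlled beta-lactamase reporter measured as 460/530 nm FRET emission ratio; on the % scale 0 is the no-effect control and ±100 the full control effect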); conditions: ME-180 SIE beta-lactamase reporter, IL-6 stimulated, 5 h; at 38 µM (top of the series)
Summary of the method: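 Reporter line: ME-180 cervical carcinoma, SIE-beta-lactamase. Treatment: compound with 40 pM IL-6, 5 hrs, 37 C, in low-serum OPTI-MEM with 10 mM HEPES pH 7.3. Detection: 460/530 nm fluorescence.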

[4] = target: Glucocorticoid receptor (Homo sapiens) (UniProt P04150); test: GR-GFP Redistribution (AID 450;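 active means compounds whose dose series gives a full or clear partial fitted curve of increased nuclear translocation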; further: potency means the concentration at half of the fitted maximal effect); conditions: U2OS GR-GFP nuclear translocation, laser cytometry, 2 h
[5] = target: Glucocorticoid receptor (Homo sapiens) (UniProt P04150); test: GR-EFC Redistribution (AID 451; calls by dose curve; further: potency means the concentration at half of the fitted maximal effect); conditions: CHO-K1 GR-EFC translocation, beta-gal luminescence, 2 h
Summary of the method: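 CHO-K1 cells stably expressing nuclear-localized β-gal enzyme acceptor and GR fused C-terminally to the enzyme donor fragment; ligand-driven nuclear translocation restores β-gal by complementation. Compounds titrated up to 46 uM final, 2 h at 37 °C; luminescence read.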

[6] = target: Mitogen-activated protein kinase 10 (Mus musculus) (UniProt Q61831); test: JNK3 AlphaScreen Assay (AID 530; active means well fitted curve in either direction with a large enough effect, not every such curve was filed as active;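 further: kinase came from lysate of stimulated human HepG2 cells; signal reports phosphorylation of biotinylated GST-cJun 1-79 at Ser73 with 10 µM ATP; on the % scale 0 is the no-effect control and ±100 the full control effect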)
Summary of the method: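 JNK3 came from HepG2 lysates pre-activated with IL-1beta and TNF-alpha and phosphorylated biotinylated GST-cJun (1-79) at 10 uM ATP, pH 7.6, room temperature. Compounds were titrated. AlphaScreen signal used anti-phospho-cJun (Ser73) antibody.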

[7] = target: 3',5'-cyclic-AMP phosphodiesterase 4B (Homo sapiens) (UniProt Q07343); test: qHTS Assay for Inhibitors of PDE-IV (AID 607; active means well fitted activation curve with a large enough effect in the main read-out, with a control signal flat, not every such curve was filed as active; further: % of control where 0% means no effect)
Summary of the method: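 Cell-based read-out of cAMP via a modified cyclic nucleotide-gated channel and membrane potential dye (535/590 nm) in HEK293 cells expressing PDE4 endogenously. Compounds tested up to 22.9 uM final; 100 uM RO 20-1724 reference.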

[8] = target: Guanine nucleotide-binding protein G(i) subunit alpha-1 (Homo sapiens) (UniProt P63096); test: qHTS Assay for Inhibitors of RGS12 GoLoco Motif Activity (Green Fluorophore) (AID 879);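 further: 0% = labeled peptide with Gαi1 and full inhibition = labeled peptide alone without protein; negative values mean loss of peptide binding seen as reduced polarization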
Summary of the method: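 Fluorescence polarization assay: 50 nM Gαi1 with 10 nM FITC-labeled RGS12 GoLoco peptide in 10 mM Tris pH 7.5, 150 mM NaCl, 0.1 mM GDP, 0.05% NP40, 10 min at room temperature with compound.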

[9] = target: Cytochrome P450 3A4 (Homo sapiens) (UniProt P08684); test: qHTS Assay for Activators of Cytochrome P450 3A4 (AID 885); further: nearly all actives have a fitted effect of over 65% in size
Summary of the method: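 Signal was normalized against complete inhibition by 57 uM ketoconazole. The reaction used 20nM CYP3A4 with 25uM Luciferin-PPXE, 10-min compound preincubation and a 60-min NADPH-supported step at RT.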

[10] = target: Cytochrome P450 2D6 (Homo sapiens) (UniProt P10635); test: qHTS Assay for Inhibitors and Substrates of Cytochrome P450 2D6 (AID 891); further: potency means the concentration at half of the fitted maximal effect; nearly all actives have a fitted effect of over 60% in size
Summary of the method: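 Human CYP2D6 (5 nM) with 30 uM Luciferin-ME EGE (at Km) in 100 mM KPO4, compound preincubated 10 min, then NADPH regeneration system for 60 min at room temperature. Luciferin read by luminescence; normalized to 1.43 uM quinidine.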

[11] = target: Muscarinic acetylcholine receptor M1 (Rattus norvegicus) (UniProt P08482); test: qHTS Assay for Antagonists of Acetylcholine Muscarinic M1 Receptor: Measurement of IP-One Response (AID 944); further: potency means the concentration at half of the fitted maximal effect; nearly all actives have a fitted effect of over 75% in size
Summary of the method: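 Steps: plate transfected CHO-M1 cells overnight; add test compound, 10 min; add carbachol (200 nM, EC80) in stimulation buffer with LiCl; incubate 30 min; add labelled IP1 tracer and anti-IP1 antibody in lysis buffer; read HTRF after 10 min.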

[12] = target: Pyruvate kinase (Leishmania mexicana) (UniProt Q27686); test: qHTS Validation Assay for Inhibitors of Leishmania Mexicana Pyruvate Kinase (AID 945);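 further: 0% = DMSO only neutral control wells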
Summary of the method: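 The enzyme is a highly purified E451W mutant of LmPYK used at 0.2 nM. It converts 0.5 mM PEP and 0.1 mM ADP over 1 h at room temperature; product ATP is quantified by luciferase luminescence relative to DMSO controls.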

[13] = target: Pyruvate kinase PKM (Homo sapiens) (UniProt P14618); test: qHTS Assay for Activators of Human Muscle Pyruvate Kinase (AID 954; active means well fitted curve in the direction sought with a large enough effect, not every such curve was filed as active;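 further: 0% = uninhibited enzyme and -100% = no enzyme or full thiadiazolimine inhibition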)
Summary of the method: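 Human PKM2 activity is measured as ATP generation, detected by luciferase-coupled luminescence. The enzyme (0.1 nM) acts on 0.5 mM PEP and 0.1 mM ADP for 1 h at ambient temperature; data are normalized to uninhibited and full-inhibition wells.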

[14] = target: alpha-glucosidase (Oryza sativa, rice) (UniProt Q653V4); test: Counterscreen for Glucocerebrosidase Inhibitors: qHTS Assay for Rice alpha-Glucosidase at pH 5.0 (AID 997);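 further: 0% = full activity with enzyme and -100% = basal without enzyme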
Summary of the method: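 Rice alpha-glucosidase (4 nM final) with 400 uM 4-methylumbelliferyl-alpha-D-glucopyranoside in citrate buffer pH 5.0, 20 min at room temperature, stopped at pH 10; fluorescence 365/440 nm, compounds 0.7 nM–77 uM, AC50 from Hill fits.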

[15] = Validation of Assay for Modulators of Lamin A Splicing (AID 1459; active means well fitted curve in the direction sought with a large enough effect in the signal ratio; the % refers to the signal ratio;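 further: cells exposed to compound for two days before reading; 0% is about no effect; ratio rise marks activators and ratio drop marks inhibitors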)
Summary of the method: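 Readout: ratio of GFP (500-530 nm) to RFP (575-640 nm) total object intensity by 488 nm laser-scanning cytometry after 48 hrs. Cells were HeLa S3 clones carrying lamin A-EGFP minigene plus DsRed2 viability reporter; vehicle 0.5% DMSO final.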

[16] = qHTS Assay for Lipid Storage Modulators (AID 1519; calls by dose curve); conditions: Drosophila S3 cells, BODIPY lipid droplet/cell ratio, laser cytometry, cells loaded with oleic acid
Summary of the method: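 Cells seeded at 5,000 per well were treated with compounds over a concentration series and loaded with oleic acid (400 uM, as added). Lipid droplet fluorescence (488 nm excitation, 500-530 nm channel) was read by laser-scanning cytometry and normalized to 20 uM Triacsin C.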

[17] = target: DNA repair nuclease/redox regulator APEX1 (Homo sapiens) (UniProt P27695); test: qHTS Validation Assay for Inhibitors of the Human Apurinic/apyrimidinic Endonuclease 1 (APE1) (AID 1705;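 further: TAMRA fluorescence gain over two minutes as APE1 cuts a quenched THF abasic duplex; on the % scale 0 is the no-effect control and ±100 the full control effect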)
Summary of the method: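 Read-out: TAMRA fluorescence (525 nm ex, 598 nm em) from cleavage of a quenched THF abasic-site duplex, 50 nM final; activity taken as intensity change between third and first of three reads 60 s apart.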

[18] = Counterscreen for APE1 Inhibitors: Fluorescent Dye Displacement Validation Assay (AID 1707);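 further: plate controls were ThO with dsDNA and no compound for no effect and ThO without dsDNA for full effect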
Summary of the method: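 Compounds are scored by their ability to displace Thiazole Orange (250 nM) from a 50 nM TAMRA-tagged duplex bearing a tetrahydrofuran abasic site. Buffer is 50 mM Tris-HCl pH7.5, 50mM NaCl, 2 mM MgCl2, 0.01% Tween-20.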

[19] = target: Endonuclease 4 (Escherichia coli (strain K12)) (UniProt P0A6C1); test: Counterscreen for APE1 Inhibitors: qHTS Validation Assay for Inhibitors of Endonuclease IV (AID 1708); further: on the % scale 0 is the no-effect control and ±100 the full control effect
Summary of the method: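 2 nM enzyme was preincubated with compounds for 15 min at room temperature in 50 mM Tris-HCl pH 7.5, 50 mM NaCl, 2 mM MgCl2, 1 mM DTT, 0.01% Tween-20. 50 nM THF-abasic TAMRA/BHQ-2 duplex substrate started the reaction.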

[20] = qHTS for differential inhibitors of proliferation of Plasmodium falciparum line 7G8 (AID 1815);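 further: potency means the concentration at half of the fitted maximal effect; parasite growth measured after three days of incubation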
[21] = qHTS for differential inhibitors of proliferation of Plasmodium falciparum line D10 (AID 1877);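 further: parasites grown with compound for 72 h before DNA staining; plate controls were vehicle wells for no effect and reference inhibitor wells for full effect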
[22] = qHTS for differential inhibitors of proliferation of Plasmodium falciparum line W2 (AID 1883); conditions: Potency: Plasmodium falciparum W2 proliferation inhibition;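 further: potency means the concentration at half of the fitted maximal effect; parasites grown with compound for 72 h before lysis and staining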
[23] = target: Ferritin light chain (Equus caballus) (UniProt P02791); test: qHTS Validation Assay for Identification of Novel General Anesthetics (AID 2323); further: on the % scale 0 is the no-effect control and ±100 the full control effect
Summary of the method: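 10 uM horse-spleen apoferritin + 1-AMA (50% saturated, PBS); cpd pin-transferred, 10 min RT. Ex 380/Em 535 nm endpoint. Activity normalized between free 1-AMA and 1-AMA/apoferritin; 4-parameter Hill fit of concentration-response.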

[24] = target: ATP-dependent DNA helicase Q1 (Homo sapiens) (UniProt P46063); test: qHTS Validation Assay for Inhibitors of RecQ-Like Dna Helicase 1 (RECQ1) (AID 2353);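 further: plate controls were DMSO vehicle for no effect and enzyme-free control for full effect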
Summary of the method: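 50 nM RECQ1T1 preincubated 15 min with compound in Tris pH 8.0 buffer with MgCl2, DTT, Tween-20 and 2.5 ug/ml poly(dI-dC); started with 200 nM TAMRA/BHQ-2 forked duplex and 2 mM ATP. Unwinding read as fluorescence (525/598 nm), two reads 2 h apart.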

[25] = Cytometric Cell-Based qHTS for Inhibitors of the mTORC1 Signaling Pathway in MEF (Tsc2-/-, p53-/-) Cells (AID 2660);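 further: percent of cells above a phospho-rpS6 to PI ratio cutoff in each well; plate controls were DMSO for no effect and rapamycin for full effect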
Summary of the method: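 Immunofluorescence qHTS of rpS6 Ser235/236 phosphorylation: MEFs (Tsc2-/-, p53-/-) treated 24 h, 37 C, in DMEM + 10% FBS. Alexa-488 signal normalized to PI count, referenced to rapamycin (7.5 nM) and DMSO; PI cell number recorded for viability.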

[26] = High Content Imaging Cell-Based qHTS for Inhibitors of the mTORC1 Signaling Pathway in MEF (Tsc2-/-, p53-/-) Cells (AID 2666); conditions: at 38.3 µM (top of the series);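 further: percent of cells scored positive for phospho-rpS6 Ser235/236 immunostaining by imaging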
Summary of the method: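 Read-out: % positive cells per well, with thresholds from highest- and lowest-signal wells, based on phospho-rpS6 (Ser235/236) intensity normalized to Hoechst nuclear stain. Cells: Tsc2-/-, p53-/- MEFs carrying empty vector; compound 24 hrs, 37 degree Celsius.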

[27] = High Content Imaging Cell-Based qHTS for Inhibitors of the mTORC1 Signaling Pathway in MEF Cells (AID 2667);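 further: Tsc2-/- p53-/- MEFs stably re-expressing wild-type Tsc2 exposed 24 h; plate controls were DMSO wells for no effect and rapamycin control wells for full effect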
Summary of the method: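 MEF (Tsc2-/-, p53-/-, WT Tsc2 re-expressed); cpd 24 h, 37 °C; PFA fix; Alexa-488 anti-p-rpS6 Ser235/236, PI, Hoechst; IN Cell imaging; Hoechst/Alexa-488 intensity ratio; % active cells, thresholds set from rapamycin and DMSO wells.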

[28] = Cytometry Cell-Based qHTS for Inhibitors of the mTORC1 Signaling Pathway in MEF cells (AID 2668);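 further: Tsc2-/- p53-/- mouse embryonic fibroblasts stably re-expressing wild-type Tsc2; percent cells positive for phospho-rpS6 Ser235/236 relative to propidium iodide stain; plate controls were DMSO wells for no effect and 7.5 nM rapamycin control wells for full effect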
Summary of the method: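 Read-out: phospho-rpS6 Ser235/236 immunofluorescence normalized to propidium iodide intensity, scored as % active cells against a rapamycin (7.5 nM) threshold. Cells: Tsc2-/-, p53-/- MEFs stably expressing WT Tsc2, compound-treated 24 hrs at 37 degree Celsius.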

[29] = Validation screen for small molecules that induce DNA re-replication in MCF 10A normal breast cells (AID 463097); further: 0% is about no effect; nearly all actives have a fitted effect of over 60% in size
Summary of the method: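 250 MCF 10A cells/well; compound pin-transferred; 48 hr, 37 C, 5% CO2; Hoechst 40 min; imaged 405/500-530 nm. Hits = more high-intensity nuclei.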

[30] = target: Ubiquitin carboxyl-terminal hydrolase 2 (Homo sapiens) (UniProt O75604); test: qHTS Validation Assay for Inhibitors of Ubiquitin-specific Protease USP2a Using CHOP2 as the Reporter (AID 463106);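 further: plate controls were DMSO for no effect and full inhibition by NEM for full effect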
Summary of the method: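 USP2 core (10nM final) was preincubated with compound for 30min at RT in 20mM Tris-HCl pH 8.0, 2mM CaCl2, 2mM beta-mercaptoethanol, 0.05% CHAPS. Ub-CHOP2 and reporter substrate (25nM each) were added, and fluorescence (Ex 485/Em 531nm) was read after 60min.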

[31] = target: DNA polymerase III PolC-type (Bacillus subtilis (strain 168)) (UniProt P13267); test: qHTS Validation Assay for the Inhibitors of DNA Replication in Gram-Positive Bacteria (AID 485295);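 further: reconstituted holoenzyme with PolC plus beta clamp SSB and primase; PicoGreen fluorescence of double-stranded DNA made on primed circular M13 template; 0% = DMSO wells and -100% = EDTA-quenched background wells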
Summary of the method: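 PicoGreen fluorescence (ex 480–485/em 535–540 nm) reports dsDNA synthesized on ssM13Gori template with dNTPs/NTPs. Enzyme: holoenzyme rebuilt from purified PolC, beta subunit, SSB and primase. Compound preincubated before substrate addition; RT throughout.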

[32] = target: Tumor susceptibility gene 101 protein (Homo sapiens) (UniProt Q99816); test: qHTS Validation Assay for Iinhibitors of HIV-1 Budding by Blocking the Interaction of PTAP/TSG101 (AID 485342; calls by dose curve; further: 0% is about no effect)
Summary of the method: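 FP read-out: FITC-PTAP peptide, 50 nM final, binding Tsg101 binding domain, 10 uM final; 20 min r.t.; 10 mM HEPES pH 7.5, 0.15 M NaCl, 0.01% Tween 20, 3 mM EDTA, 0.1 mM TCEP.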

[33] = qHTS Validation Assay to Find Inhibitors of Chronic Active B-Cell Receptor Signaling (AID 485345; active means well fitted curve in the direction sought with a large enough effect in the main read-out, with a control signal flat, not every such curve was filed as active;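 further: 0% = untreated basal cells and 100% = 10 µM MG-132 proteasome inhibitor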)
Summary of the method: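 TMD8 ABC-DLBCL cells with dox-inducible green luciferase–IκBα fusion and red native luciferase; compounds 46 uM–3 nM, 4 h at 37C with doxycycline in 0.5% FBS IMDM. Green/red ratio normalized to basal and 10 uM MG-132.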

Chain of Glucocorticoid receptor (Homo sapiens) (P04150 whole entry, looked up, the tested form may be a part): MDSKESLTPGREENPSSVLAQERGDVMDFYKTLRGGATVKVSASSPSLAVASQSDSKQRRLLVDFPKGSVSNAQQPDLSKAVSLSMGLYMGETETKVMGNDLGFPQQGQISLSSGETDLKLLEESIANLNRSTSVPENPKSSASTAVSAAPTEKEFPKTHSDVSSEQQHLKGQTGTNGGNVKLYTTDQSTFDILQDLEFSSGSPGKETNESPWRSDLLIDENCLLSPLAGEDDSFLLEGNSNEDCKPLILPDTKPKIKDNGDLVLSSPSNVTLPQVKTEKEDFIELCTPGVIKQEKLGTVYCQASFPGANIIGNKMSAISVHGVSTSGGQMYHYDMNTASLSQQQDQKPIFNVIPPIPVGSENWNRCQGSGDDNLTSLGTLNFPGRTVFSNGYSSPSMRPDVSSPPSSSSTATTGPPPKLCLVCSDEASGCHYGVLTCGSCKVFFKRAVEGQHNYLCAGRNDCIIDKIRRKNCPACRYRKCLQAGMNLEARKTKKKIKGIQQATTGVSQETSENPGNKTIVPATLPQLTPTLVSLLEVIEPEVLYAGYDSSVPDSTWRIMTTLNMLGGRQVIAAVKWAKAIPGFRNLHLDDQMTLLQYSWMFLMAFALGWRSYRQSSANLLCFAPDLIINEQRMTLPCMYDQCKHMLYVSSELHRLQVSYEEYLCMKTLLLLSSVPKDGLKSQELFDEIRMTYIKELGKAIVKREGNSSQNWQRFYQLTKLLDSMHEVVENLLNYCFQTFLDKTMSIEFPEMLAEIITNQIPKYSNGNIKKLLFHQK
Chain of Ubiquitin carboxyl-terminal hydrolase 2 (Homo sapiens) (O75604 whole entry, looked up): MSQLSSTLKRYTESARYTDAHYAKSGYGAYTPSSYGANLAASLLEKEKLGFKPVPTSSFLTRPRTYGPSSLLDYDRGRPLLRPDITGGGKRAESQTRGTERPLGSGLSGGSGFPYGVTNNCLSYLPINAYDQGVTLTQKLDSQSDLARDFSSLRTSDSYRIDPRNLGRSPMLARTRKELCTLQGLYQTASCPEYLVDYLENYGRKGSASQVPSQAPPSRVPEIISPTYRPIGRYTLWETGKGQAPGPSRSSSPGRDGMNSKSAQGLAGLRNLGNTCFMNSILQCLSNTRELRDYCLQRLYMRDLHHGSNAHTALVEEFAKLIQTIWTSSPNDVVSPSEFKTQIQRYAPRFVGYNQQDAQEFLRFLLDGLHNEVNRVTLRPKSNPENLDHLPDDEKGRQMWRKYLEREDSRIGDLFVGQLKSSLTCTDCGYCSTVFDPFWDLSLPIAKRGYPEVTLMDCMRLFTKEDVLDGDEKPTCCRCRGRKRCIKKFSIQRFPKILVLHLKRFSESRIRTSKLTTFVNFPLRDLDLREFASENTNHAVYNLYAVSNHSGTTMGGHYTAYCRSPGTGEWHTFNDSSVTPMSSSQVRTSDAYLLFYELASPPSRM
Chain of Guanine nucleotide-binding protein G(i) subunit alpha-1 (Homo sapiens) (P63096 whole entry, looked up): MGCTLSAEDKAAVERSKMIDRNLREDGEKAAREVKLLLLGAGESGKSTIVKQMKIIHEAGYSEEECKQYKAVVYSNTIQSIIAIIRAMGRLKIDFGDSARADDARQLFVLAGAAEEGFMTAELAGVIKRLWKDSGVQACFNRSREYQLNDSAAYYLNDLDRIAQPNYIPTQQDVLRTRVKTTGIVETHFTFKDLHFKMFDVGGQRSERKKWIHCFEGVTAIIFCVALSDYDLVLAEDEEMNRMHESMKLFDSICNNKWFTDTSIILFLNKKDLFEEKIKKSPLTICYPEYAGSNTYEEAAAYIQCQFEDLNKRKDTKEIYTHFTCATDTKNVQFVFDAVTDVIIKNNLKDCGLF
Chain of Ferritin light chain (Equus caballus) (P02791 2-175 limits assumed): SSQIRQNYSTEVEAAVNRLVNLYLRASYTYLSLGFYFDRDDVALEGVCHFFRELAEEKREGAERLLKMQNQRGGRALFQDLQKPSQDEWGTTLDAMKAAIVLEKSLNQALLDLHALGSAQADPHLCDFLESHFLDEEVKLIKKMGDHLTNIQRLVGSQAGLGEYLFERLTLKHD
Chain of DNA polymerase III PolC-type (Bacillus subtilis (strain 168)) (P13267 whole entry, looked up): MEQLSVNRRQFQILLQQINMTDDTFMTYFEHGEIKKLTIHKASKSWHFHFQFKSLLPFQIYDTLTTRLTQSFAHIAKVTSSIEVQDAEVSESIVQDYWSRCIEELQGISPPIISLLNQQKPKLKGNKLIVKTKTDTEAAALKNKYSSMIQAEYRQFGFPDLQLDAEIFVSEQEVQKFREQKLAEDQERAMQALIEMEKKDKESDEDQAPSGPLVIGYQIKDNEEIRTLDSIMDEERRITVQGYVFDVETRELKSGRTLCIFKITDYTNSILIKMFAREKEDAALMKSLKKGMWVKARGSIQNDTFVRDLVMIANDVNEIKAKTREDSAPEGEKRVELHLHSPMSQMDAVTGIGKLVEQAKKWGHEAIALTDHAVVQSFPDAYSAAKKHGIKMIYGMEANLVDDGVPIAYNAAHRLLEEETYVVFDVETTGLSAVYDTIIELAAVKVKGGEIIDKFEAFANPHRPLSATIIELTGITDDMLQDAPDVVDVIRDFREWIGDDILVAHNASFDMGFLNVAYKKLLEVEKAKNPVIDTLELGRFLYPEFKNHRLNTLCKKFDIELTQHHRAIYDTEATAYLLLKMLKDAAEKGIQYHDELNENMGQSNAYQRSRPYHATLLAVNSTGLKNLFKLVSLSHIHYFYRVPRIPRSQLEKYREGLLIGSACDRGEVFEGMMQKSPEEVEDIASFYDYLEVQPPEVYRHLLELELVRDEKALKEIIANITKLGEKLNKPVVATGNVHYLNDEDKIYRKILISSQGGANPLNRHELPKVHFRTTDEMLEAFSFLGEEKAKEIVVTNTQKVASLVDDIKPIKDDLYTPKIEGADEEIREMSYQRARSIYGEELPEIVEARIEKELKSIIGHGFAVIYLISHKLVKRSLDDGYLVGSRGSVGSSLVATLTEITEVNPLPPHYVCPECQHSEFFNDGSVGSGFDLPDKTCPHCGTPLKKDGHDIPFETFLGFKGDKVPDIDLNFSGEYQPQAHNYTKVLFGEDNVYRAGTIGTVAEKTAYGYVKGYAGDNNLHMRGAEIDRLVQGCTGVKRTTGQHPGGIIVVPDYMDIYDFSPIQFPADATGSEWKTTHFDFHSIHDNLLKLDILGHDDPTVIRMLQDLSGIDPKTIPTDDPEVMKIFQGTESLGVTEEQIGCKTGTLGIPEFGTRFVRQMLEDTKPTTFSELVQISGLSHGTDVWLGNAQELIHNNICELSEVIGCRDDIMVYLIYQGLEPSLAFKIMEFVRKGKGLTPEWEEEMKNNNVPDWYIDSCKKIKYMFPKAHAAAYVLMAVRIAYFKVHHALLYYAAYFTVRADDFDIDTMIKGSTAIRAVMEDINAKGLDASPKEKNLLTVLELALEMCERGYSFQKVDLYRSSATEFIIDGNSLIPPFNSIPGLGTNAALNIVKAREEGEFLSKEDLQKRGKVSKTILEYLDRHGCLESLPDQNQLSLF
Chain of Muscarinic acetylcholine receptor M1 (Rattus norvegicus) (P08482 whole entry, looked up): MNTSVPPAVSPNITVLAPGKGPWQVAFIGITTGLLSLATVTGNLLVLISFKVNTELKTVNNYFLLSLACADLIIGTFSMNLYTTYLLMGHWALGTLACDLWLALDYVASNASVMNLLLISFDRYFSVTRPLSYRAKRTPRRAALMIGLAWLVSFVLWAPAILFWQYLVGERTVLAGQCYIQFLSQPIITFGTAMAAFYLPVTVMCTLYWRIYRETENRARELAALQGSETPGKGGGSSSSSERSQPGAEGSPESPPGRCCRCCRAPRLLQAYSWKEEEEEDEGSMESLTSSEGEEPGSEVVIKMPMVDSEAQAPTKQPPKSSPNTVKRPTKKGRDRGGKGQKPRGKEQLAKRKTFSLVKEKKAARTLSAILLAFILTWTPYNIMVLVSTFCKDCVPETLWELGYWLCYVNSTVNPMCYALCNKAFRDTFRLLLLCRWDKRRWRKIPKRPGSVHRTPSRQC
Chain of Cytochrome P450 3A4 (Homo sapiens) (P08684 whole entry, looked up): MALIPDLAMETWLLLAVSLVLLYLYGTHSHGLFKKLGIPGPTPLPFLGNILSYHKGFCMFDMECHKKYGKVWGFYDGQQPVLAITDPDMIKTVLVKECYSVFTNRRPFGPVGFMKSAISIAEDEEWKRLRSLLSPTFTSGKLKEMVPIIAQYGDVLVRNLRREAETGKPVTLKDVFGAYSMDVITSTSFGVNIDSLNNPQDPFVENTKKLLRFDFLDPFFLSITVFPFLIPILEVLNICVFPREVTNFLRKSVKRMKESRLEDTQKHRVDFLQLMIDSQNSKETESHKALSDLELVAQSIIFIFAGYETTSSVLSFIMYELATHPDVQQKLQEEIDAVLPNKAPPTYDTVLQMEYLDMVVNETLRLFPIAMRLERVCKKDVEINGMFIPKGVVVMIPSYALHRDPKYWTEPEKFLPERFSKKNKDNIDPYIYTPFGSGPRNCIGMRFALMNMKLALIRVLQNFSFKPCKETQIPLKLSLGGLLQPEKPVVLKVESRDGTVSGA
Chain of Tumor susceptibility gene 101 protein (Homo sapiens) (Q99816 whole entry, looked up, the tested form may be a part): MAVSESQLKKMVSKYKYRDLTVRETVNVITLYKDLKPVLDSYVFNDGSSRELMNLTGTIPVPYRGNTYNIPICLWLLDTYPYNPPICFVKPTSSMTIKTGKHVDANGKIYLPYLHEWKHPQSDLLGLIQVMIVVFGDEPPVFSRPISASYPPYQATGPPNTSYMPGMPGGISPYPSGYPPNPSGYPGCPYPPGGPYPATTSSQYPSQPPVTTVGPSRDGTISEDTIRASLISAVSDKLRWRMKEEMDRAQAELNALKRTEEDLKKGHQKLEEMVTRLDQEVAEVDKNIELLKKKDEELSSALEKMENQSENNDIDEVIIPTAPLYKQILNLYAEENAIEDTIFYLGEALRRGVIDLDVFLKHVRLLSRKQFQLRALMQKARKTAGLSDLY
Chain of DNA repair nuclease/redox regulator APEX1 (Homo sapiens) (P27695 whole entry, looked up): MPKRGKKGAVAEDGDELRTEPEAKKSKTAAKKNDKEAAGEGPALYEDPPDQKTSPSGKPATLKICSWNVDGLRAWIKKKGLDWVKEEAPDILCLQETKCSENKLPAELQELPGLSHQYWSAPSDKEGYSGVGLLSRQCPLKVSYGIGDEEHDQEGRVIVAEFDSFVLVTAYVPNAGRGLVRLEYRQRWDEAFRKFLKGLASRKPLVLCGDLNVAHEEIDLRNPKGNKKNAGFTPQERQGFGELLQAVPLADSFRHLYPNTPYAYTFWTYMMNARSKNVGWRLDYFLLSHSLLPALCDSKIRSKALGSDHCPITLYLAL

C1CCC(N=C(NC23CC4CC(CC(C4)C2)C3)N2CCOCC2)CC1
-18.7%: max response ([16]; measured here: cell count channel max response)
-17.8%: max response ([16]; measured here: lipid channel max response)
inactive: activity change, negative = inhibition [1] 8.68% | Potency [2] | activity, negative = inhibition [3] 17.1% | Potency [4] > 46 µM | Potency [5] > 46 µM | Potency [6] | Potency [7] | outcome [8] | Potency [9] | Potency [12] | outcome [13] | outcome [14] | outcome [15] | activity change, negative = inhibition ([16]; at 57.5 µM (top of the series)) 1.57% | Potency [17] | Potency [18] | Potency [19] | Potency [21] | outcome [23] | Potency [24] | outcome [25] | outcome [26] | Potency [27] | Potency [28] | Potency [29] | Potency [30] | Potency [31] | outcome [32] | outcome [33]
active: Potency [10] 0.631 µM | Potency [11] 17.8 µM | Potency [20] 7.94 µM | Potency [22] 7.08 µM
